Screen size: about 5,500 compounds; about 2,000 (36%) were called active. Another 18% or so got no clear call; they are omitted. Cut-off read from the data, not from the text of the source: active = normalized growth mostly below about 0.91 (no sharp cut-off); inconclusive = no clear call, values can overlap the other calls; inactive = mostly above about 0.92. This is one part of the list.
Test: chemical genetic growth profiling, strain panel (AID 1159580);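 note: tested at 20 µM; growth read once vehicle control cultures reached saturation at 30 °C; 1 = growth at the plate median or of vehicle wells; lower values mean less growth of the strain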
Conditions: growth OD
[1] = S. cerevisiae deletion strains, locus YDL101C, strain DUN1, stronger effect = lower value
[2] = S. cerevisiae deletion strains, locus YHR030C, strain SLT2, stronger effect = lower value

Measured: normalized growth

FC(F)(F)c1cc(-c2ccc(Cl)cc2)n[nH]1
active: [2] 0.763 | S. cerevisiae deletion strains, locus YLR113W, strain HOG1, stronger effect = lower value 0.701 | S. cerevisiae deletion strains, locus YPL256C, strain CLN2, stronger effect = lower value 0.677
inactive: S. cerevisiae deletion strains, locus YAR019C, strain CDC15, stronger effect = lower value 0.908 | S. cerevisiae deletion strains, locus YBL105C, strain PKC1, stronger effect = lower value 0.923 | S. cerevisiae deletion strains, locus YBR135W, strain CKS1, stronger effect = lower value 0.916 | S. cerevisiae deletion strains, locus YBR136W, strain MEC1, stronger effect = lower value 0.918 | S. cerevisiae deletion strains, locus YBR160W, strain CDC28, stronger effect = lower value 0.922 | S. cerevisiae deletion strains, locus YDL017W, strain CDC7, stronger effect = lower value 0.931 | S. cerevisiae deletion strains, locus YDL028C, strain MPS1, stronger effect = lower value 0.918 | [1] 0.926 | S. cerevisiae deletion strains, locus YDL108W, strain KIN28, stronger effect = lower value 0.925 | S. cerevisiae deletion strains, locus YDL132W, strain cdc53, stronger effect = lower value 0.917 | S. cerevisiae deletion strains, locus YDL214C, strain PRR2, stronger effect = lower value 0.826 | S. cerevisiae deletion strains, locus YDR052C, strain DBF4, stronger effect = lower value 0.927 | S. cerevisiae deletion strains, locus YDR054C, strain cdc34, stronger effect = lower value 0.904 | S. cerevisiae deletion strains, locus YDR226W, strain ADK1, stronger effect = lower value 0.921 | S. cerevisiae deletion strains, locus YDR477W, strain SNF1, stronger effect = lower value 0.848 | S. cerevisiae deletion strains, locus YER123W, strain YCK3, stronger effect = lower value 0.789 | S. cerevisiae deletion strains, locus YER133W, strain GLC7, stronger effect = lower value 0.779 | S. cerevisiae deletion strains, locus YFL009W, strain cdc4, stronger effect = lower value 0.908 | S. cerevisiae deletion strains, locus YFL029C, strain CAK1, stronger effect = lower value 0.906 | S. cerevisiae deletion strains, locus YFR003C, strain YPI1, stronger effect = lower value 0.92 | S. cerevisiae deletion strains, locus YFR019W, strain FAB1, stronger effect = lower value 0.901 | S. cerevisiae deletion strains, locus YFR028C, strain CDC14, stronger effect = lower value 0.909 | S. cerevisiae deletion strains, locus YGR040W, strain KSS1, stronger effect = lower value 0.813 | S. cerevisiae deletion strains, locus YGR052W, strain FMP48, stronger effect = lower value 0.834 | S. cerevisiae deletion strains, locus YGR092W, strain DBF2, stronger effect = lower value 0.807 | S. cerevisiae deletion strains, locus YHR079C, strain IRE1, stronger effect = lower value 0.803 | S. cerevisiae deletion strains, locus YHR082C, strain KSP1, stronger effect = lower value 0.826 | S. cerevisiae deletion strains, locus YHR205W, strain SCH9, stronger effect = lower value 0.842 | S. cerevisiae deletion strains, locus YIL147C, strain SLN1, stronger effect = lower value 0.921 | S. cerevisiae deletion strains, locus YJL095W, strain BCK1, stronger effect = lower value 0.74 | S. cerevisiae deletion strains, locus YJL128C, strain PBS2, stronger effect = lower value 0.882 | S. cerevisiae deletion strains, locus YJL157C, strain FAR1, stronger effect = lower value 0.813 | S. cerevisiae deletion strains, locus YJR016C, strain ILV3, stronger effect = lower value 0.915 | S. cerevisiae deletion strains, locus YJR066W, strain TOR1 (second series), stronger effect = lower value 0.948 | S. cerevisiae deletion strains, locus YJR066W, strain TOR1, stronger effect = lower value 0.763 | S. cerevisiae deletion strains, locus YKL048C, strain ELM1, stronger effect = lower value 0.857 | S. cerevisiae deletion strains, locus YKL067W, strain YNK1, stronger effect = lower value 0.84 | S. cerevisiae deletion strains, locus YKL101W, strain HSL1, stronger effect = lower value 0.836 | S. cerevisiae deletion strains, locus YKL193C, strain SDS22, stronger effect = lower value 0.902 | S. cerevisiae deletion strains, locus YKL203C, strain TOR2, stronger effect = lower value 0.819 | S. cerevisiae deletion strains, locus YLR133W, strain CKI1, stronger effect = lower value 0.843 | S. cerevisiae deletion strains, locus YLR403W, strain SFP1, stronger effect = lower value 0.74 | S. cerevisiae deletion strains, locus YML070W, strain DAK1, stronger effect = lower value 0.789 | S. cerevisiae deletion strains, locus YMR001C, strain CDC5, stronger effect = lower value 0.911 | S. cerevisiae deletion strains, locus YMR205C, strain PFK2 (second series), stronger effect = lower value 0.846 | S. cerevisiae deletion strains, locus YMR277W, strain FCP1, stronger effect = lower value 0.915 | S. cerevisiae deletion strains, locus YNL006W, strain LST8, stronger effect = lower value 0.935 | S. cerevisiae deletion strains, locus YNL020C, strain ARK1, stronger effect = lower value 0.841 | S. cerevisiae deletion strains, locus YNL161W, strain CBK1, stronger effect = lower value 0.913 | S. cerevisiae deletion strains, locus YNL183C, strain NPR1, stronger effect = lower value 0.756 | S. cerevisiae deletion strains, locus YNL207W, strain RIO2, stronger effect = lower value 0.897 | S. cerevisiae deletion strains, locus YNL222W, strain SSU72, stronger effect = lower value 0.91 | S. cerevisiae deletion strains, locus YNL307C, strain MCK1 (second series), stronger effect = lower value 0.853 | S. cerevisiae deletion strains, locus YOL078W, strain AVO1, stronger effect = lower value 0.903 | S. cerevisiae deletion strains, locus YOL136C, strain PFK27, stronger effect = lower value 0.803 | S. cerevisiae deletion strains, locus YOR061W, strain CKA2, stronger effect = lower value 0.869 | S. cerevisiae deletion strains, locus YOR119C, strain RIO1, stronger effect = lower value 0.826 | S. cerevisiae deletion strains, locus YOR231W, strain MKK1, stronger effect = lower value 0.747 | S. cerevisiae deletion strains, locus YOR329C, strain SCD5, stronger effect = lower value 0.912 | S. cerevisiae deletion strains, locus YPL031C, strain PHO85, stronger effect = lower value 0.824 | S. cerevisiae deletion strains, locus YPL153C, strain RAD53, stronger effect = lower value 0.829 | S. cerevisiae deletion strains, locus YPL204W, strain HRR25, stronger effect = lower value 0.798 | S. cerevisiae deletion strains, locus YPL209C, strain IPL1, stronger effect = lower value 0.916 | S. cerevisiae deletion strains, locus YPR025C, strain CCL1, stronger effect = lower value 0.917 | S. cerevisiae deletion strains, locus YPR106W, strain ISR1, stronger effect = lower value 0.901 | S. cerevisiae deletion strains, locus YPR111W, strain DBF20, stronger effect = lower value 0.892 | S. cerevisiae deletion strains, strain NNK1, stronger effect = lower value 0.902 | S. cerevisiae deletion strains, strain TSCII, stronger effect = lower value 0.911

CC(C)(C)c1cc(-c2cc(C(F)(F)F)[nH]n2)c2c(c1)C(C)(C)CC2
inactive: S. cerevisiae deletion strains, locus YAL013W, strain DEP1, stronger effect = lower value 0.976 | S. cerevisiae deletion strains, locus YBR229C, strain ROT2, stronger effect = lower value 1 | S. cerevisiae deletion strains, locus YCL061C, strain MRC1, stronger effect = lower value 0.995 | [1] 1 | S. cerevisiae deletion strains, locus YDR150W, strain NUM1, stronger effect = lower value 0.874 | S. cerevisiae deletion strains, locus YEL061C, strain CIN8, stronger effect = lower value 1 | S. cerevisiae deletion strains, locus YGR078C, strain PAC10, stronger effect = lower value 1 | [2] 1.09 | S. cerevisiae deletion strains, locus YHR087W, strain rtc3, stronger effect = lower value 0.989 | S. cerevisiae deletion strains, locus YJR043C, strain POL32, stronger effect = lower value 0.982 | S. cerevisiae deletion strains, locus YJR075W, strain HOC1, stronger effect = lower value 0.966 | S. cerevisiae deletion strains, locus YLR039C, strain RIC1, stronger effect = lower value 0.897 | S. cerevisiae deletion strains, locus YLR058C, strain SHM2 (second series), stronger effect = lower value 1.01 | S. cerevisiae deletion strains, locus YLR085C, strain ARP6, stronger effect = lower value 1.03 | S. cerevisiae deletion strains, locus YLR262C, strain YPT6, stronger effect = lower value 0.891 | S. cerevisiae deletion strains, locus YML094W, strain GIM5, stronger effect = lower value 0.998 | S. cerevisiae deletion strains, locus YMR219W, strain ESC1, stronger effect = lower value 1 | S. cerevisiae deletion strains, locus YMR263W, strain SAP30, stronger effect = lower value 0.974 | S. cerevisiae deletion strains, locus YMR307W, strain GAS1, stronger effect = lower value 0.998 | S. cerevisiae deletion strains, locus YNL153C, strain GIM3, stronger effect = lower value 0.997 | S. cerevisiae deletion strains, locus YNL298W, strain CLA4 (second series), stronger effect = lower value 1.01 | S. cerevisiae deletion strains, locus YNL322C, strain KRE1, stronger effect = lower value 0.993 | S. cerevisiae deletion strains, locus YNR030W, strain Alg12, stronger effect = lower value 0.99 | S. cerevisiae deletion strains, locus YPL055C, strain LGE1, stronger effect = lower value 0.985 | S. cerevisiae deletion strains, locus YPL241C, strain CIN2, stronger effect = lower value 1 | S. cerevisiae deletion strains, locus YPR135W, strain CTF4, stronger effect = lower value 0.881 | S. cerevisiae strains, strain wild type, stronger effect = lower value 1.01

From PubChem BioAssay AID1159580 (chemical genetic matrix, 2015)
